In the library only some 2.8% were active in any assay of this set; here they are far more common.
PI5P4Ka inh: qHTS for Inhibitors of phosphatidylinositol 5-phosphate 4-kinase (PI5P4K); Phosphatidylinositol 5-phosphate 4-kinase type-2 alpha (Homo sapiens), P48426; PI5P4Kalpha enzyme, ADP-Glo luminescence, 60 min; active compounds read low; max response, %; actives 1.2% (n = 330,000); AID 652105, 2013; active means max response of -50% or lower; inconclusive means between -30% and -50%; inactive means -30% or higher; further: value at the top dose of about 77 µM; on the % scale 0 is the no-effect control and ±100 the full control effect
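PI5P4Kalpha ADP-Glo assay; 5 microM ATP final; 60 min RT reaction; HEPES pH 7.4/EGTA/CHAPS, 5% DMSO; controls lacking substrate or enzyme; luminescent end-point.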
Pol kappa inh-1: qHTS for Inhibitors of Polymerase Kappa; DNA polymerase kappa (Homo sapiens), Q9UBT6; purified Pol kappa, fluorescent DNA synthesis assay, 10 min; Potency, µM (top dose mostly 107 µM), for inactives: at the highest dose activity, negative = inhibition, hits mostly inhibitors; actives 0.53% (n = 400,000); further: potency means the concentration at half of the fitted maximal effect; on the % scale 0 is the no-effect control and ±100 the full control effect
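50 nM final substrate added after 15 min RT preincubation of 10 nM Pol kappa with compound; fluorescence read at 0 and 10 min.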
WRN inhibitor: qHTS for Inhibitors of WRN Helicase; Bifunctional 3'-5' exonuclease/ATP-dependent helicase WRN (Homo sapiens), Q14191; WRN helicase unwinding, fluorescent forked duplex, kinetic; Potency, µM (series often up to 114 µM), without a hit: at the top dose activity change, negative = inhibition, usual class: inhibitors; actives 0.46% (n = 360,000); AID 651768, 2012; further: potency means the concentration at half of the fitted maximal effect; on the % scale 0 is the no-effect control and ±100 the full control effect; nearly all actives have a fitted effect of over 55% in size
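Kinetic fluorescence helicase assay: unwinding of a quenched forked DNA duplex (100 nM final) with 2 mM ATP final raises red fluorescence (525/598 nm). Compounds sat 15 min at room temperature with 20 nM WRN beforehand.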
Pol iota inh: qHTS for Inhibitors of Polymerase Iota; DNA polymerase iota (Homo sapiens), Q9UNA4; Pol iota fluorescent replication assay, 10 min; Potency, µM (series often up to 115 µM), for the others: at the top dose activity, negative = inhibition, hits mostly inhibitors; actives 1% (n = 390,000); AID 588590, 2011; further: potency means the concentration at half of the fitted maximal effect
Target sequence (Q9UNA4 whole entry, looked up): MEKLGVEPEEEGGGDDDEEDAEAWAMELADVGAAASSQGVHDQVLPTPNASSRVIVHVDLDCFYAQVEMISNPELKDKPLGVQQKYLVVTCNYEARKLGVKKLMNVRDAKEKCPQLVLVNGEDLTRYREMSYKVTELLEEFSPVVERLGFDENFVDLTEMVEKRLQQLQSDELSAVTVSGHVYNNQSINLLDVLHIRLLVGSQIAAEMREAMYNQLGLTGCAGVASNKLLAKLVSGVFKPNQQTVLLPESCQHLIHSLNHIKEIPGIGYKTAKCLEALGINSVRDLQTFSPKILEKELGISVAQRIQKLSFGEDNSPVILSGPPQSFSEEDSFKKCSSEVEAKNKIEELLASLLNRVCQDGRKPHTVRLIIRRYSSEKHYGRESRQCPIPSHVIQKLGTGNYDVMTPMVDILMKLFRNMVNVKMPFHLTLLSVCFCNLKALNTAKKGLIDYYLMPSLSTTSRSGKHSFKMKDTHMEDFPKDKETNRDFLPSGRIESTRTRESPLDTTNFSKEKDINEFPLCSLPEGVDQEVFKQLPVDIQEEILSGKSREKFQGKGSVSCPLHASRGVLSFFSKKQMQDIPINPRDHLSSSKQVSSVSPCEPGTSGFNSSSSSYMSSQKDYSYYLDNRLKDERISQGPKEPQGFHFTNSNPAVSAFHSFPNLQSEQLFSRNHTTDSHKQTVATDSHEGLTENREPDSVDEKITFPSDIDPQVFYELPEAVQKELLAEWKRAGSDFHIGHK
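Pol iota at 10 nM preincubated 15 min with compounds at room temperature; reaction started with fluorescent substrate, 50 nM final. Fluorescence read kinetically at 0 and 10 min; buffer-only wells as negative control.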
Pol eta inh-1: qHTS for Inhibitors of Polymerase Eta | actives 1.2% (n = 390,000) | recombinant Pol eta, fluorescent DNA replication assay | AID 588591, 2011 | Potency, µM (titrated, usually from 114 µM), for the others: top-dose activity change, negative = inhibition, actives largely listed as inhibitors; further: potency means the concentration at half of the fitted maximal effect; on the % scale 0 is the no-effect control and ±100 the full control effect
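Pol eta (10 nM) was preincubated with compounds for 15 min at room temperature, after which fluorescent replication substrate (50 nM final) was added to start the reaction. Fluorescence was read kinetically at 0 and 10 min.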
Pol beta inh: qHTS Assay for Inhibitors of DNA Polymerase Beta. actives 1.3% (n = 340,000). Pol beta primer extension/strand displacement, fluorescence kinetic. Potency, µM (series often up to 114 µM), inactives show top-dose activity change, negative = inhibition, hits mostly inhibitors. P06746; further: potency means the concentration at half of the fitted maximal effect; on the % scale 0 is the no-effect control and ±100 the full control effect
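Pol beta (10 nM) and compounds were preincubated 15 min at room temperature, then 50 nM substrate (final) started primer extension/strand displacement. Reads were taken at 0 and 10 min; concentration-response data were fitted to a four-parameter Hill equation.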
PGK validate: qHTS for inhibitors of Phosphogylcerate Kinase: Hit Validation Screen; shares compounds with Pol kappa inh-1; Potency, µM (doses to about 57.5 µM), without a hit: top-dose activity change, negative = inhibition, hits mostly inhibitors; actives 79% (n = 500); AID 686980, 2013; TbPGK coupled GAPDH assay, Kinase-Glo luminescence; further: potency means the concentration at half of the fitted maximal effect; on the % scale 0 is the no-effect control and ±100 the full control effect; nearly all actives have a fitted effect of over 65% in size
POLI cherry-pick: qHTS for Inhibitors of Polymerase Iota: Confirmatory Assay for Cherry-picked Compounds. AID 720496, 2013. shares compounds with Pol kappa inh-1. Potency, µM, hits mostly inhibitors. Pol iota primer extension, TAMRA/BHQ fluorescence. actives 77% (n = 1,500); further: potency means the concentration at half of the fitted maximal effect
Pol kappa inh-2: qHTS for Inhibitors of Polymerase Kappa: Confirmatory Assay for Cherry-picked Compounds; purified Pol-kappa, fluorescent strand-displacement substrate; shares compounds with Pol eta inh-1; AID 720501, 2013; Potency, µM, most hits filed as inhibitors; actives 76% (n = 920); further: potency means the concentration at half of the fitted maximal effect
Pol eta inh-2: qHTS for Inhibitors of Polymerase Eta: Confirmatory Assay for Cherry-picked Compounds; shares compounds with Pol eta inh-1; Pol eta primer extension, TAMRA/BHQ fluorescence, 10 min; Potency, µM, actives largely listed as inhibitors; actives 64% (n = 2,600); AID 720502, 2013; further: potency means the concentration at half of the fitted maximal effect
* marks the source's active call; other numbers are inactive results; ? = inconclusive; . = no result given; [ ] = remark or other dose. Unless noted, the call rests on the fitted dose curve; in most records, active means well fitted curve in the direction sought with a large enough effect; inconclusive means small, poorly fitted or top-dose-only effect, or another doubt; inactive means no such curve, though single readings can be large; an effect the other way counts as inactive or inconclusive.

SMILES | PI5P4Ka inh | Pol kappa inh-1 | WRN inhibitor | Pol iota inh | Pol eta inh-1 | Pol beta inh | POLI cherry-pick | Pol kappa inh-2 | Pol eta inh-2 | others
O=C(COc1ccc(Cl)cc1)Nc1ccc(-c2nc3ccccc3s2)c(O)c1 | . | -21.7% | . | ? | -5.9% | -2.3% | . | . | .
CCC(C)(C)C1CCc2c(sc(NC(=O)C3c4ccccc4Oc4ccccc43)c2C(N)=O)C1 (stereo not given) | . | -22.0% | . | -1.9% | -5.8% | 1.3% | . | . | .
COc1cc(/C=C2\SC(=Nc3ccc(Cl)c(C(=O)O)c3)NC2=O)c(Br)c(Br)c1O | -106.2* | 39.8µM* | ? | 22.4µM* | 17.8µM* | 8.91µM* | 67* | 8.44* | ?
O=C(Nc1ccc(S(=O)(=O)Nc2nccs2)cc1)c1nn(-c2ccccc2)ccc1=O | ? | 2.1% | 79.4µM* | -7.8% | 6.31µM* | ? | 21.2* | 11.9* | 23.9*
O=C1/C(=C/c2cccc(O)c2)SC(=S)N1CC1CCCO1 (stereo not given) | 3.3 | 4.8% | -0.2% | 27.8% | -18.4% | 5.6% | . | . | .
Cc1cc(=O)c(C(=O)N[C@@H](C(=O)N[C@@H]2C(=O)N3C(C(=O)O)=C(CSc4nnnn4C)CS[C@H]23)c2ccc(O)cc2)c[nH]1 | . | -0.2%[19.4 µM] | . | . | . | . | . | . | .
COc1ccc2c(c1)c1c(c(=O)n(CCc3ccccc3)c(=O)n1Cc1ccc(F)cc1)n2C | . | -13.2% | . | 1.5% | -11.1% | -7.7% | . | . | .
O=C(CSCc1nc2scc(-c3cccs3)c2c(=O)[nH]1)Nc1ccccn1 | -23.3 | -12.6% | -30.1% | -27.4% | -11.5% | -8.1% | . | . | .
Cc1[nH]n(-c2ccccc2)c(=O)c1C(C[N+](=O)[O-])c1ccc(Cl)cc1 (stereo not given) | -3.3 | -1.0% | -34.7% | -11.5% | -16.1% | -17.7% | . | . | .
COc1ccc2sc(/C=C/c3ccccc3O)[n+](C)c2c1 | -19.8 | -26.6% | ? | 17.8µM* | 50.1µM* | 17.8µM* | 67* | 67* | 33.8*
C=CCN(c1ccccc1)S(=O)(=O)c1cccc(C(=O)O)c1 | -0.8 | 4.1% | 4.2% | -0.6% | -10.1% | 3.1% | . | . | .
O=C(O)c1ccc(Nc2nc(-c3cc4ccccc4oc3=O)cs2)cc1O | -79.3* | 56.2µM* | ? | 22.4µM* | 25.1µM* | 100µM* | ? | 75.2* | 67.5*
CCCNC(=O)C1CCC(Cn2c(=O)c3sccc3n(CC(=O)N3CCCC(C)C3)c2=O)CC1 (stereo not given) | . | 8.3% | . | 23.8% | -16.0% | 12.7% | . | . | .
CCc1ccccc1NC(=O)Cn1nnc2sc3c(c2c1=O)CCC(C(C)(C)C)C3 (stereo not given) | . | -10.4% | . | 12.1% | . | 1.0% | . | . | .
C=CCc1cccc2cc(C(=O)Nc3ccc(S(=O)(=O)Nc4nnc(CC)s4)cc3)c(=O)oc12 | 2.6 | -14.3% | -31.9% | 8.91µM* | 10µM* | -1.4% | ? | 37.7* | 30.1*
CC(=O)Nc1sc2c(c1-c1nc3ccccc3s1)CCCNC2 | . | . | . | . | . | . | ? | . | .
COC1=C(Br)C(=O)c2nc(C)ccc2C1=O | -68.0* | . | 50.1µM* | . | 14.1µM* | . | 26.7* | 18.9* | 30.1*
C/C(N)=C(/C#N)C(=O)CSc1nnc(NC(C)C)s1 | . | ? | ? | ? | 28.2µM* | -28.3% | 67* | . | 67.5*
O=c1cc(-c2ccc(O)cc2)oc2c(O)c(O)c(O)c(O)c12 | -15.2 | 10µM* | 7.08µM* | 10µM* | 1.58µM* | 2.24µM* | 7.52* | 4.74* | 5.36* | PGK validate=0.919µM*
COc1ccc(S(=O)(=O)N(C)C)cc1NC(=O)Cc1ccc(S(=O)(=O)N2CCOCC2)s1 | 1.9 | -3.7% | 1.5% | -4.5% | 4.1% | . | . | . | .
CC1CCN(C(=O)CN2CC(C)Sc3ccccc32)CC1 (stereo not given) | . | -10.7%[60.1 µM] | . | 15.9% | -5.4% | 1.5% | . | . | .
COCCCNc1c2c3c(cccc3[nH]c1=O)C(=O)c1ccccc1-2 | -29.6 | ? | 28.2µM* | ? | ? | 25.1µM* | ? | ? | ?
Cc1cc(NC(=O)CSc2ccc(-c3nc4cc(C)c(C)cc4[nH]3)cn2)no1 | . | 8.3% | -22.5% | 22.7% | -16.4% | -0.4% | . | . | . | PGK validate=4.9%
O=[N+]([O-])c1cc(Cl)cc(/C=N/NC(=S)Nc2ccc(S(=O)(=O)N3CCOCC3)cc2)c1O | -85.0* | ? | -31.9%[11.6 µM] | ? | 79.4µM* | ? | ? | . | ?
O=C(O)C1=NN(c2cc(Cl)c(S(=O)(=O)O)cc2Cl)C(=O)C1 | -4.3 | 79.4µM* | ? | 1.58µM* | 22.4µM* | . | . | 15* | ? | PGK validate=9.19µM*
CCn1c(SC(C)C(=O)O)nc2sc3c(c2c1=O)CCC3 (stereo not given) | ? | 25.1µM* | 56.2µM* | ? | 3.55µM* | 8.91µM* | 75.2* | . | 23.9*
CC1=C(C(=O)Nc2ccccc2C)C(c2ccc[nH]2)n2ncnc2N1 (stereo not given) | . | 31.6µM* | . | 22.4µM* | 8.91µM* | 39.8µM* | 21.2* | . | 30.1*
O=C(c1cc(-c2ccc(Br)cc2)n[nH]1)N1CCN(S(=O)(=O)c2ccc(Br)s2)CC1 | . | -16.9% | . | -7.3% | -5.7% | 34.7% | . | . | .
O=C(O)CN1C(=O)/C(=C\c2cc([N+](=O)[O-])ccc2OCc2ccccc2Cl)SC1=S | -71.5* | ? | 44.7µM* | 28.2µM* | 22.4µM* | 39.8µM* | ? | . | ?
